# From ChEMBL document CHEMBL1961873, “Compounds: GSK PKIS; Assays: Nanosyn kinase panel” (2012)
# Target: Tyrosine-protein kinase Blk (Homo sapiens) (UniProt P51451);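 further: mean percent inhibition of BLK kinase activity, from GSK PKIS kinase inhibitor set profiling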
# Settings: at 1 µM
# Sequence of Tyrosine-protein kinase Blk (Homo sapiens) (P51451 2-505 limits assumed): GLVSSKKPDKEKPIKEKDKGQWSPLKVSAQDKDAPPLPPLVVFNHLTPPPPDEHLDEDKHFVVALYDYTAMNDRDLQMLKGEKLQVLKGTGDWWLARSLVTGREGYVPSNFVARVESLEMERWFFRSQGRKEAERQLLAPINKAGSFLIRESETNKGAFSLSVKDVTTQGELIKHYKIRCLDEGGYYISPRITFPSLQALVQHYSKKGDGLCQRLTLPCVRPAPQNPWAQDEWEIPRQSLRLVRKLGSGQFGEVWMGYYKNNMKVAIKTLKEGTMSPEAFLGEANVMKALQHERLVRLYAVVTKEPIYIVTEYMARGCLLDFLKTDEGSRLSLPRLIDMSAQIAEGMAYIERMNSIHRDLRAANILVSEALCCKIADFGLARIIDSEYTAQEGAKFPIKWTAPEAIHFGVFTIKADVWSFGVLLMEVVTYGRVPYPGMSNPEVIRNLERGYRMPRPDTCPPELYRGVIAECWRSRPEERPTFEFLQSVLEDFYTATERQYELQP
row,Compound,inhibition [%]
1,CN(C)c1ccc2c(c1)/C(=C/Nc1ccc(S(N)(=O)=O)cc1)C(=O)N2,33.2
2,CN(c1ccc(NC(=O)Nc2c(Cl)cccc2Cl)cc1)c1ccnc(Nc2cccc(CS(C)(=O)=O)c2)n1,75
3,Fc1ccc(-c2c(-c3ccncc3)nc3n2CCS3)cc1,-0.74
4,N#Cc1ccc(Oc2nccc(-c3c(-c4ccc(F)cc4)ncn3C3CCNCC3)n2)cc1,3.73
5,CN1CCN(CCCNc2nc3ccc(Oc4ccc(NC(=O)Nc5cc(C(F)(F)F)ccc5F)cc4)cc3[nH]2)CC1,-2.3
6,COc1cc(Nc2ncc(-c3ccccc3)o2)cc(OC)c1OC,41.1
7,COc1cc2ncn(-c3cc(OCc4cccs4)c(C(N)=O)s3)c2cc1OC,18.6
8,COc1cc2ncn(-c3cc(OCc4ccccc4C(F)(F)F)c(C(C)=O)s3)c2cc1OC,4.29
9,CN(C)CCCNc1nccc(-c2c(-c3ccc(F)cc3)nn3cc(C(F)(F)F)ccc23)n1,-0.77
10,c1ccc(Oc2ccc(Nc3ncc(-c4ccccc4)o3)cc2)cc1,2.96
11,Fc1ccc(-c2ncn(CCCN3CCOCC3)c2-c2ccncc2)cc1,1.04
12,COc1ccc2cc(-c3c(-c4ccncc4)nc(-c4ccc([S+](C)[O-])cc4C)n3C)ccc2c1 (stereo not drawn),4.39
13,CS(=O)(=O)CCNCc1cc(-c2cc3c(Nc4ccc(OCc5cccc(F)c5)c(Cl)c4)ncnc3s2)cs1,5.05
14,O=C1Nc2ccc(I)cc2C1=Cc1cc(Br)c(O)c(Br)c1,3.74
15,CCc1cccc(CC)c1/C=C/c1cncc(C(=O)NC)c1,4.46
16,Fc1ccc(-c2ncn(C3CCNCC3)c2-c2ccnc(Oc3ccc(Oc4ccccc4)cc3)n2)cc1,3.79
17,COc1ccc(C2=C(N3CCc4ccccc43)C(=O)NC2=O)cc1,2.94

row,Compound,inhibition [%]
1,O=C1Nc2ccccc2/C1=C/Nc1ccc(-n2cncn2)cc1,19.7
2,O=C(Nc1n[nH]c2cc(-c3cc(F)ccc3F)ccc12)C1CC1,4.54
3,CCN(CC)Cc1ccc(Nc2nccc(-c3cnn4ncccc34)n2)cc1,1.7
4,CCc1ccc(Oc2nccc(-c3c(-c4ccc(F)cc4)ncn3C3CCNCC3)n2)cc1,4.68
5,O=C(Nc1n[nH]c2nc(-c3ccco3)ccc12)C1CC1,5.1
6,NC(=O)Cc1ccccc1Oc1nccc(-c2c(-c3ccc(F)cc3)ncn2C2CCNCC2)n1,2.66
7,CCc1nccc2c1nc(-c1nonc1N)n2CC,1.64
8,NC(=O)c1cc(-c2ccncc2)cc(-c2ccccc2)c1N,17.5
9,COc1ccc(-c2ccc3c(NC(=O)C4CC4)n[nH]c3n2)cc1,2.8
10,COC(=O)Nc1nc2ccc(Sc3ccc(NC(=O)Nc4cc(C(F)(F)F)ccc4F)cc3)cc2[nH]1,2.36
11,Fc1ccc(-c2ncn(C3CCNCC3)c2-c2ccnc(Oc3ccc(F)c(F)c3)n2)cc1,-2.13
12,O=C(Nc1n[nH]c2nc(-c3ccc(O)cc3)c(Br)cc12)C1CC1,15.4
13,Cc1ccc(NC(=O)c2ccoc2)cc1-c1ccc(C(=O)NCC2CC2)cc1,3.07
14,COc1cc(N2CCN(C(C)C)CC2)ccc1Nc1nc(Nc2ccc(F)cc2C(=O)NC[C@@H](O)CO)c2cc[nH]c2n1,0.03
15,CCS(=O)(=O)c1ccc(OC)c(Nc2ncc(-c3cccc(-c4ccccc4F)c3)o2)c1,55.5
16,NS(=O)(=O)c1ccc(N/N=C2\C(=O)Nc3ccc(-c4cnco4)cc32)cc1,10.4
17,C[C@@H](Oc1cc(-n2cnc3ccc(OC4CCN(C)CC4)cc32)sc1C(N)=O)c1ccccc1Cl,-0.94

# Target: T1, Cytoplasmic tyrosine-protein kinase BMX (Homo sapiens) (UniProt P51813)
# T1 sequence (whole entry): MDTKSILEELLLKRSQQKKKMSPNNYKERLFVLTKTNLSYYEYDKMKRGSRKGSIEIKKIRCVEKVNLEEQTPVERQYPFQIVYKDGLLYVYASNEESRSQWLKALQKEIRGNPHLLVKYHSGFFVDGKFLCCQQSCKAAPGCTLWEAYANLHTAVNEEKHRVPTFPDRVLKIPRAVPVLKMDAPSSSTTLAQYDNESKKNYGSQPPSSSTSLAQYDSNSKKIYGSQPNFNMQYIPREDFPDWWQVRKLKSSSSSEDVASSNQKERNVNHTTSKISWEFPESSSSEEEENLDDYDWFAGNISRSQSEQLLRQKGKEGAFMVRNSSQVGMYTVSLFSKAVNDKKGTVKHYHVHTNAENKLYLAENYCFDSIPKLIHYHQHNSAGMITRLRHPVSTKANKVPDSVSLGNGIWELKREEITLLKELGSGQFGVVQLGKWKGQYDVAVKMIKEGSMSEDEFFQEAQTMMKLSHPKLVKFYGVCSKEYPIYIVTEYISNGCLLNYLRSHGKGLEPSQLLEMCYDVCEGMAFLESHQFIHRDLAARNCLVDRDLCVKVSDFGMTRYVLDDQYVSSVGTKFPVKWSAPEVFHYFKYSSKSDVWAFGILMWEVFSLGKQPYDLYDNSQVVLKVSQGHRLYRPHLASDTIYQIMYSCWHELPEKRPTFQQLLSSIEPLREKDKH
# Settings: at 0.1 µM
row,Compound,inhibition [%]
1,CN(C)c1ccc2c(c1)/C(=C/Nc1ccc(S(N)(=O)=O)cc1)C(=O)N2,-8.96
2,CN(c1ccc(NC(=O)Nc2c(Cl)cccc2Cl)cc1)c1ccnc(Nc2cccc(CS(C)(=O)=O)c2)n1,47.1
3,Fc1ccc(-c2c(-c3ccncc3)nc3n2CCS3)cc1,1.44
4,N#Cc1ccc(Oc2nccc(-c3c(-c4ccc(F)cc4)ncn3C3CCNCC3)n2)cc1,3.25
5,CN1CCN(CCCNc2nc3ccc(Oc4ccc(NC(=O)Nc5cc(C(F)(F)F)ccc5F)cc4)cc3[nH]2)CC1,-1.87
6,COc1cc(Nc2ncc(-c3ccccc3)o2)cc(OC)c1OC,2.78
7,COc1cc2ncn(-c3cc(OCc4cccs4)c(C(N)=O)s3)c2cc1OC,-4.41
8,COc1cc2ncn(-c3cc(OCc4ccccc4C(F)(F)F)c(C(C)=O)s3)c2cc1OC,4.87
9,CN(C)CCCNc1nccc(-c2c(-c3ccc(F)cc3)nn3cc(C(F)(F)F)ccc23)n1,-2.3
10,c1ccc(Oc2ccc(Nc3ncc(-c4ccccc4)o3)cc2)cc1,-4.27
11,Fc1ccc(-c2ncn(CCCN3CCOCC3)c2-c2ccncc2)cc1,1.9
12,COc1ccc2cc(-c3c(-c4ccncc4)nc(-c4ccc([S+](C)[O-])cc4C)n3C)ccc2c1 (stereo not drawn),0.28
13,CS(=O)(=O)CCNCc1cc(-c2cc3c(Nc4ccc(OCc5cccc(F)c5)c(Cl)c4)ncnc3s2)cs1,3.9
14,O=C1Nc2ccc(I)cc2C1=Cc1cc(Br)c(O)c(Br)c1,2.64
15,CCc1cccc(CC)c1/C=C/c1cncc(C(=O)NC)c1,0.51
16,Fc1ccc(-c2ncn(C3CCNCC3)c2-c2ccnc(Oc3ccc(Oc4ccccc4)cc3)n2)cc1,3.11
17,COc1ccc(C2=C(N3CCc4ccccc43)C(=O)NC2=O)cc1,-1.14

row,Compound,inhibition [%]
1,O=C1Nc2ccccc2/C1=C/Nc1ccc(-n2cncn2)cc1,6.8
2,O=C(Nc1n[nH]c2cc(-c3cc(F)ccc3F)ccc12)C1CC1,1.69
3,CCN(CC)Cc1ccc(Nc2nccc(-c3cnn4ncccc34)n2)cc1,2.63
4,CCc1ccc(Oc2nccc(-c3c(-c4ccc(F)cc4)ncn3C3CCNCC3)n2)cc1,5.07
5,O=C(Nc1n[nH]c2nc(-c3ccco3)ccc12)C1CC1,-0.85
6,NC(=O)Cc1ccccc1Oc1nccc(-c2c(-c3ccc(F)cc3)ncn2C2CCNCC2)n1,7.68
7,CCc1nccc2c1nc(-c1nonc1N)n2CC,-1.94
8,NC(=O)c1cc(-c2ccncc2)cc(-c2ccccc2)c1N,11.8
9,COc1ccc(-c2ccc3c(NC(=O)C4CC4)n[nH]c3n2)cc1,3.4
10,COC(=O)Nc1nc2ccc(Sc3ccc(NC(=O)Nc4cc(C(F)(F)F)ccc4F)cc3)cc2[nH]1,3.33
11,Fc1ccc(-c2ncn(C3CCNCC3)c2-c2ccnc(Oc3ccc(F)c(F)c3)n2)cc1,3.36
12,O=C(Nc1n[nH]c2nc(-c3ccc(O)cc3)c(Br)cc12)C1CC1,3.85
13,Cc1ccc(NC(=O)c2ccoc2)cc1-c1ccc(C(=O)NCC2CC2)cc1,3.34
14,COc1cc(N2CCN(C(C)C)CC2)ccc1Nc1nc(Nc2ccc(F)cc2C(=O)NC[C@@H](O)CO)c2cc[nH]c2n1,3.82
15,CCS(=O)(=O)c1ccc(OC)c(Nc2ncc(-c3cccc(-c4ccccc4F)c3)o2)c1,-4.54
16,NS(=O)(=O)c1ccc(N/N=C2\C(=O)Nc3ccc(-c4cnco4)cc32)cc1,0.98
17,C[C@@H](Oc1cc(-n2cnc3ccc(OC4CCN(C)CC4)cc32)sc1C(N)=O)c1ccccc1Cl,4
